# Rv3671c protease – inhibitors of M. tuberculosis serine protease Rv3671c. P9WHR9. inhibition, % at 5.96 µM. 320,000 tested, 0.048% active; in the data active means inhibition above about 38%;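 further: extracellular domain of Rv3671c used as enzyme; 0% = enzyme with DMSO and 100% = no enzyme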
# Vc quorum ag – quorum light induction in luxS cqsA deficient V. cholerae | 350,000 tested, 0.16% active | activation, % at 18.7 µM | V. cholerae BH1578 lux reporter, luminescence, 6 h; in the data active means activation mostly above about 9.7%, no sharp cut-off
# Mtb FBA inh – inhibits M. tuberculosis FBA enzyme | inhibition, % at 1 µM | purified M. tuberculosis FBA, fluorescence read-out | 360,000 tested, 2.3% active | P9WQA3; in the data active means inhibition above about 27%;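 further: 0% = vehicle and 100% = reference inhibitor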
# Mtb UGM inh – Mtb UDP-galactopyranose mutase inhibition; inhibition, % at 10 µM; 320,000 tested, 0.06% active; P9WIQ1; purified UGM, fluorescence polarization probe displacement; in the data active means inhibition above about 10%, passing the limit was not always enough
# Target sequence (P9WIQ1 whole entry, looked up): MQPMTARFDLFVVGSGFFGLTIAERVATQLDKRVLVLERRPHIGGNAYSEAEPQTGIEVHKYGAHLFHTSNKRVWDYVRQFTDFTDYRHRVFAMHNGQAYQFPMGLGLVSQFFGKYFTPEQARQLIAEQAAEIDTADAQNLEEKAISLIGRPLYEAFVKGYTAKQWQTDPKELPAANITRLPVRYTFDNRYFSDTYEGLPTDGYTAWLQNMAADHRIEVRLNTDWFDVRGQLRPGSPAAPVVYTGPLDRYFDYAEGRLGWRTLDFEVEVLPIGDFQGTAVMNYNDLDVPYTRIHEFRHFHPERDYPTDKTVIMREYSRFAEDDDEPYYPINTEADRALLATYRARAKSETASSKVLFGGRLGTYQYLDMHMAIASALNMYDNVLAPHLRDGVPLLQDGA
# GDH-TPI counter – inhibits GDH-TPI coupling enzymes, artifact for Mtb FBA screen; 360,000 tested, 1.2% active; inhibition, % at 4.8 µM; GDH-TPI coupled enzyme counterscreen, NADH absorbance; in the data active means inhibition above about 30%;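 further: 0% = DMSO wells and 100% = wells lacking the enzyme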
# RecA intein inh – Mtb RecA intein splicing inhibition; cell-free RecA intein splicing, fluorescence; P9WHJ3; 290,000 tested, 0.75% active; inhibition, % (test concentration not listed); in the data active means inhibition above about 30%;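 further: 0% = vehicle wells and 100% = reference inhibitor control wells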
# An asterisk follows results filed as active; i = inactive; . = no result given; + = active, no number. Sampled rows, rich in hits. Any-hit rate of the full collection: about 4.1%.
SMILES,Rv3671c protease,Vc quorum ag,Mtb FBA inh,Mtb UGM inh,GDH-TPI counter,RecA intein inh
O=C1NC(=O)/C(=C/c2ccco2)N1,8,0,-2,4,40*,.
Cc1ccc(N2C(=O)c3ccccc3C2C(=O)c2ccc(O)cc2O)cc1 (centres undefined),1,0,-5,0,43*,-2
CCCCCCN1CCN(C2CN(CCCC)S(=O)(=O)C2)CC1 (centres undefined),.,.,0,.,.,.
CCC(=O)Nc1cccc(-c2cnc3ccccc3n2)c1,0,0,-1,3,31*,-1
Cn1ccc2c(N3c4ccccc4CCc4ccccc43)cc3c(c21)C1CCC3O1 (centres undefined),.,.,4,.,.,.
CC(C)C[C@@H](CN)NC(=O)c1nc[nH]c1C(=O)N[C@@H](C)C(=O)CNC[C@H](C)NC(=O)c1nc[nH]c1C(=O)N[C@@H](Cc1ccccc1)C(=O)O,.,i,-1,.,-3,.
Cn1cccc1CN1CCC[C@]2(N[C@H](c3ccc(C(F)(F)F)cc3)[C@@H]3C(=O)N(Cc4ccccc4)C(=O)[C@@H]32)C1=O,.,i,0,.,-3,.
O=C(NCc1ccco1)c1cccn2c(=O)c3sccc3nc12,4,0,13,1,28,-85
C=C(C)COc1ccc2c(C)c(CC(=O)N3C[C@H]4C[C@@H](C3)c3cccc(=O)n3C4)c(=O)oc2c1C,-9,0,124*,-1,12,1
COc1ccc(CCNc2oc(COc3ccc(Br)cc3)nc2C#N)cc1OC,2,0,2,-1,-1,10
CC(=O)N(C)c1ccc(OCC(O)CN(c2ccccc2C)S(=O)(=O)c2ccc(C)cc2)cc1 (centres undefined),0,0,5,1,4,6
O=C(c1ccoc1)N1CCN(c2cc(-c3ccco3)nc3cc(-c4ccccc4)nn23)CC1,.,i,113*,.,28,.
CCN(CC)Cc1c(O)ccc2c(=O)c(-c3ccc(Cl)cc3)coc12,3,-1,43*,1,24,-1
Cc1cc(Br)cn2c(Cc3ccsc3)c(-c3ccc(Cl)cc3)nc12,.,.,5,.,.,.
CCN(CC)S(=O)(=O)c1ccc(N/N=C/c2cccnc2)nc1,11,i,0,-4,73*,3
COc1ccccc1NC(=S)N/N=C/c1cccc(C)c1,3,0,1,-2,11,-3
Cc1cc(/C=C(/C#N)c2nc3ccccc3[nH]2)c(C)n1-c1cc(C(=O)O)cc(C(=O)O)c1,.,1,7,.,9,-6
COCC(=O)Nc1nc2n(n1)C(c1ccc(OC)cc1)CC(c1ccc(OC)cc1)N2 (centres undefined),.,-1,0,.,7,-11
O=C(N/N=C1\CCCc2c1[nH]c1ccc(Cl)cc21)c1ccncc1,7,-1,-3,2,41*,-4
COc1ccc(/C=C/C(=O)c2ccc(OC)cc2OC)cc1,1,0,5,0,38*,4
CCCCOC(=O)c1ccc(NC(=O)COC(=O)C2CC2C)cc1 (centres undefined),.,-1,-4,.,-5,.
COc1ccc(-c2cc(=NCC(=O)O)c3ccccc3o2)cc1,-8,-1,+,3,28,-80
CCOc1cccc(C2C(C#N)=C(N)Oc3cc(C)[nH]c(=O)c32)c1OCC (centres undefined),9,-3,3,1,0,1
COc1ccc2nc(SCC(=O)NN)cc(C)c2c1,-13,.,0,-1,2,42*
Cc1noc(NS(=O)(=O)c2ccc(NS(=O)(=O)c3ccc(Cl)cc3)cc2)c1C,1,15,-1,-1,10,.
SMILES,Rv3671c protease,Vc quorum ag,Mtb FBA inh,Mtb UGM inh,GDH-TPI counter,RecA intein inh
Cc1cc(=O)oc2cc(NC(=O)c3ccccc3C(=O)O)ccc12,-5,i,+,6,19,0
COC(=O)Cn1c(=NC(=O)c2ccc(OC)cc2)sc2cc(OC)ccc21,-12,i,11,1,36*,-3
Cc1ccc(C(=O)Nc2ccc3c(c2)nc(CCNC(=O)c2ccco2)n3C)cc1,5,i,1,-1,-9,0
Cc1cc(NCCCCO)n2c(nc3ccccc32)c1C#N,-1,i,+,0,10,-55
Cc1ccc(Nc2nc(N/N=C\c3ccc4c(c3)OCO4)nc(N3CCOCC3)n2)cc1,8,-1,2,1,14,.
CCCc1cc(=O)oc2cc(OCC(=O)N3CCC(C(N)=O)CC3)ccc12,-3,-1,26,-1,11,.
CN(C)CCCNC(=O)/C(=C/c1ccc(-c2ccc([N+](=O)[O-])cc2)o1)NC(=O)c1ccccc1,3,0,-4,-1,31*,-1
CC(C)n1c(=NC(=O)c2ccco2)c(C#N)cc2c(=O)n3ccccc3cc21,-4,3,+,-1,5,-233
Cc1ccccc1-n1c(=O)c(C#N)cc2c(=O)n3ccccc3nc21,-2,3,+,2,18,i
CCN(C(=O)c1cc2cc3ccc(C)cc3nc2o1)c1ccc(OC)cc1,-4,0,-4,2,19,4
CCOc1cc(/C=N/NC(=O)C(=O)NC2CC2)cc(Br)c1O,6,0,1,2,33*,-2
CCN(CC)c1ccc(/C=C2/C(=O)NC(=O)N(CC3CCCO3)C2=O)cc1 (centres undefined),-40,-1,-1,4,40*,-3
CCOc1ccccc1Oc1c(C)oc2c(CN3CCN(C)CC3)c(O)ccc2c1=O,4,i,138*,-2,42*,.
COc1cc(C2/C(=C(\O)c3ccc4c(c3)OCCO4)C(=O)C(=O)N2Cc2ccco2)cc(OC)c1OC (centres undefined),.,i,0,-3,32*,-1
COc1cc(/C=C/c2nc3ccccc3c(=O)[nH]2)ccc1O,.,i,-3,.,41*,.
O=[N+]([O-])c1ccc(/C=N/n2cnc3ccccc32)s1,-10,0,-2,11*,11,2
Cc1onc(-c2ccccc2Cl)c1C(=O)Nc1cccc(-c2cn3cccnc3n2)c1,-5,0,128*,0,31*,.
Cc1cccc(C)c1-n1nnnc1C(c1cccs1)N1CCN(C/C=C/c2ccccc2)CC1 (centres undefined),.,.,-4,.,.,.
O=C(Nc1nccs1)c1ccc(-c2ccc([N+](=O)[O-])cc2)o1,1,0,0,20*,5,6
Cc1ccc(C)c(N(CC(=O)NCc2ccco2)C(=O)CNS(=O)(=O)c2ccccc2)c1,-4,0,0,-1,-8,-3
CC1(C(=O)Nc2ccc3nc[nH]c3c2)CCN1C(=O)C/C=C/c1ccccc1 (centres undefined),.,0,-3,.,-2,.
CN(C(=O)COc1cccc(C#N)c1)C1CCS(=O)(=O)C1 (centres undefined),-5,3,2,-1,0,.
COc1ccccc1-c1cncc(NC(C)=O)n1,.,i,2,.,13,.
CCN1CCN(c2oc(COc3ccc(Cl)cc3)nc2C#N)CC1,-3,-1,3,-1,-3,17
O=C(N/N=C/c1c[nH]c2ccccc12)c1ccn(Cc2ccc(Cl)cc2)n1,5,-1,0,0,32*,9
CCC(=O)N1c2ccc(S(=O)(=O)NCc3ccccc3)cc2CC1C (centres undefined),-9,0,-3,1,-3,-1

# Screening data from PubChem.
